Laboratory results from PubChem BioAssay (Tox21).
Where “and” joins values, the source holds several entries; their conditions need not be identical. Equal entries are not always repeated. Records with an inconclusive call do not appear. Entries that show only a call come without a potency. The source holds several records for some structures; these can differ, active in one and inactive in another. Calls of active or inactive are those of the source. Unless noted, the call rests on the fitted dose curve; in most records, active means well fitted curve in the direction sought with a large enough effect in the repeat runs; inconclusive means weak or mixed curves; inactive means no such curve, though single readings can be large; an effect the other way counts as inactive or inconclusive.

Assays:
[1] = target: Thyrotropin-releasing hormone receptor (Homo sapiens) (UniProt P34981); experiment: qHTS assay to identify small molecule agonists of the thyrotropin-releasing hormone receptor (TRHR) signaling pathway (AID 1346891; calls by dose curve; further: series mostly up to about 58 µM)
Thyrotropin-releasing hormone receptor (Homo sapiens), sequence (P34981 whole entry, looked up): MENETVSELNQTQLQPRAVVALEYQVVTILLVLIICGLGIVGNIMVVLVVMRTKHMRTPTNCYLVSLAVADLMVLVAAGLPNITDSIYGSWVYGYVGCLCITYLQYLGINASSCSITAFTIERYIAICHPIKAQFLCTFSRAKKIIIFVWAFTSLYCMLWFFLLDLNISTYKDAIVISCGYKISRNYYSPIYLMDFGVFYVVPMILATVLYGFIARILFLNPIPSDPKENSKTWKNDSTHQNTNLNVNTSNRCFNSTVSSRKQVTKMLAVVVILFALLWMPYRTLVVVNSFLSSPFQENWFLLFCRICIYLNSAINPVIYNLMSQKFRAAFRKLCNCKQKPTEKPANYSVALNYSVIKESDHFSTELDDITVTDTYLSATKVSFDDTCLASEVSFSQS
In short: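 Agonist-mode intracellular calcium readout: kinetic fluorescence over 3 min at 1 s intervals after compound addition to TRHR-HEK293 cells (18 h seeded, 2 h dye-loaded at 37 C). Fifteen concentrations, triplicates.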

[2] = Human pregnane X receptor (PXR) small molecule agonists, qHTS cell viability counter screen (AID 1346977); further: nearly all actives have a fitted effect of over 50% in size; further: potency means the concentration at half of the fitted maximal effect
In short: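 Same-well viability read: CellTiter-Fluor added after 23 hr compound exposure, fluorescence measured 1 hr later. Cells were PXR-Luc HepG2 seeded at 2,000/well in 5% charcoal-stripped FBS medium, rested 5 hr before dosing at 37 C.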

[3] = Caspase-3/7 induction in HepG2 cells by small molecules, qHTS assay (AID 1346978); further: nearly all actives have a fitted effect of over 15% in size; further: potency means the concentration at half of the fitted maximal effect
In short: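 Caspase-3/7 induction was measured by Caspase-Glo 3/7 luminescence (30 min, room temperature) after a 17 hr compound exposure of wild-type HepG2 cells seeded at 2,000 per well and pre-incubated 5 hr.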

[4] = Caspase-3/7 induction in CHO-K1 cells by small molecules, qHTS cell viability counter screen (AID 1346979); further: nearly all actives have a fitted effect of over 35% in size; further: potency means the concentration at half of the fitted maximal effect
In short: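 Cytotoxicity counter screen: CellTiter-Fluor added to compound-treated wild-type CHO-K1 cells at 16 h (37C, 5% CO2), fluorescence measured 1 h later; same wells as caspase-3/7 measurement.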

[5] = Caspase-3/7 induction in CHO-K1 cells by small molecules, qHTS assay (AID 1346980); further: nearly all actives have a fitted effect of over 15% in size
In short: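 Luminescent Caspase-Glo 3/7 read (30min, room temperature) quantified apoptosis induction. Cells were wild-type CHO-K1, treated with compound for 17hr at 37 C and 5% CO2.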

[6] = target: Nuclear receptor subfamily 1 group I member 2 (Homo sapiens) (UniProt O75469); experiment: Human pregnane X receptor (PXR) small molecule agonists, qHTS assay (AID 1346982); further: nearly all actives have a fitted effect of over 35% in size; further: potency means the concentration at half of the fitted maximal effect
Nuclear receptor subfamily 1 group I member 2 (Homo sapiens), sequence (O75469 whole entry, looked up): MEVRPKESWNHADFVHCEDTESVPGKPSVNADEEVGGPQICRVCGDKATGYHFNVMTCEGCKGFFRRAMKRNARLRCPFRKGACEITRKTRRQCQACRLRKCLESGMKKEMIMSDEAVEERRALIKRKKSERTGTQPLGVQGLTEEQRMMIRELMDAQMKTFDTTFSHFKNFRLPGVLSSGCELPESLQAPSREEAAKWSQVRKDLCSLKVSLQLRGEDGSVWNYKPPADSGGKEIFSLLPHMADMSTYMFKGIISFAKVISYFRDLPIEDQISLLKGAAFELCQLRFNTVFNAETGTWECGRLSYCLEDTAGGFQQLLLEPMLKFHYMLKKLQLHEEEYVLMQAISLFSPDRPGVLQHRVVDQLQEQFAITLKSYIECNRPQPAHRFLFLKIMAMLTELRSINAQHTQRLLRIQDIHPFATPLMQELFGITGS
In short: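 Luminescence (ONE-Glo, 30 min RT) after 24 hr compound exposure of PXR-Luc HepG2 cells; cells rested 5 hr post-plating in 5% charcoal-stripped FBS medium.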

[7] = target: Nuclear receptor subfamily 1 group I member 2 (Rattus norvegicus) (UniProt Q9R1A7); experiment: Rat pregnane X receptor (rPXR) activation by small molecules, qHTS assay (AID 1346983); settings: rPXR luciferase reporter cells, One-Glo luminescence, 24 h; stronger effect = higher value; further: nearly all actives have a fitted effect of over 20% in size
Nuclear receptor subfamily 1 group I member 2 (Rattus norvegicus), sequence (Q9R1A7 whole entry, looked up): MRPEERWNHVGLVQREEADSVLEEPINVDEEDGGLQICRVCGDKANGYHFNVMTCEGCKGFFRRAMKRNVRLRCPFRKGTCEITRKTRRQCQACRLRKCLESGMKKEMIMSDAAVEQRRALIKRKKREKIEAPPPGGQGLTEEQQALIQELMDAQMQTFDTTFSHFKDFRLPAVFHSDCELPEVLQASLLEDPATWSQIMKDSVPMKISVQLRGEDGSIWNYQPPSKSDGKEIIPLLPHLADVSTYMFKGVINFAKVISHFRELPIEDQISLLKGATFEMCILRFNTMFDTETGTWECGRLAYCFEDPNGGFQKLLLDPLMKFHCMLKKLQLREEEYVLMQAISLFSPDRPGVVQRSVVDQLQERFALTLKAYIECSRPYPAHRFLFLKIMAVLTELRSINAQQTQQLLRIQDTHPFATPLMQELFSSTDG
In short: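 Luminescent readout (One-Glo luciferase, 30 min room temperature) followed 24 hr compound treatment at 37 C of rPXR cells plated 2,000 per well and preincubated 5hr; qHTS format with compounds delivered in DMSO.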

[8] = target: Nuclear receptor subfamily 1 group I member 2 (Homo sapiens) (UniProt O75469); experiment: Human pregnane X receptor (PXR) activation by small molecules, qHTS assay (AID 1346985); further: nearly all actives have a fitted effect of over 40% in size; further: potency means the concentration at half of the fitted maximal effect
In short: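 DPX-2 cells (HepG2 co-transfected with a PXR response element and a CYP3A4-promoter luciferase construct) were seeded at 2,000 per well, rested 5 hr at 37C, then exposed to DMSO-dissolved compounds for 24 hr. Activation was read as luciferase luminescence.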

[9] = target: Cytochrome P450 2C19 (Homo sapiens) (UniProt P33261); experiment: Cytochrome P450 Family 2 Subfamily C Member 19 (CYP2C19) small molecule antagonists: luciferase reporter qHTS assay (AID 1671197); further: nearly all actives have a fitted effect of over 65% in size; further: potency means the concentration at half of the fitted maximal effect
Cytochrome P450 2C19 (Homo sapiens), sequence (P33261 whole entry, looked up): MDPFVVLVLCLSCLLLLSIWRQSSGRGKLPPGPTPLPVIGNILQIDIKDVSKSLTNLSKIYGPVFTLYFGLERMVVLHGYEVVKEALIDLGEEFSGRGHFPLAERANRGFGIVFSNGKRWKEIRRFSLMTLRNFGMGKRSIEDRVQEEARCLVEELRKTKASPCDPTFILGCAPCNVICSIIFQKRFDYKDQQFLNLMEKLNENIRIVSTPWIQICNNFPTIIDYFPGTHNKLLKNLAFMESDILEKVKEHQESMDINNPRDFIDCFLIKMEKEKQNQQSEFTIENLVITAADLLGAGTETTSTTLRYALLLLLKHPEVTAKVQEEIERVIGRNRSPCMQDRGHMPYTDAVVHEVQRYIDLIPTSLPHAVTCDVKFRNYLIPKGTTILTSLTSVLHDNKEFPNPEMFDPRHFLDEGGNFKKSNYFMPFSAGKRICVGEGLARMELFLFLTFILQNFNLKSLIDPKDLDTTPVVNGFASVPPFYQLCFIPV
In short: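 Luminescent readout of CYP2C19 activity: luciferin product detected 20 min after adding detection reagent. Before that, compound and enzyme-substrate mix preincubated 10 min at room temperature; NADPH-regenerating system started a 1 h, 37C reaction. Ketoconazole as positive control.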

[10] = target: Cytochrome P450 2C9 (Homo sapiens) (UniProt P11712); experiment: Cytochrome P450 Family 2 Subfamily C Member 9 (CYP2C9) small molecule antagonists: luciferase reporter qHTS assay (AID 1671198); further: nearly all actives have a fitted effect of over 50% in size; further: potency means the concentration at half of the fitted maximal effect
Cytochrome P450 2C9 (Homo sapiens), sequence (P11712 whole entry, looked up): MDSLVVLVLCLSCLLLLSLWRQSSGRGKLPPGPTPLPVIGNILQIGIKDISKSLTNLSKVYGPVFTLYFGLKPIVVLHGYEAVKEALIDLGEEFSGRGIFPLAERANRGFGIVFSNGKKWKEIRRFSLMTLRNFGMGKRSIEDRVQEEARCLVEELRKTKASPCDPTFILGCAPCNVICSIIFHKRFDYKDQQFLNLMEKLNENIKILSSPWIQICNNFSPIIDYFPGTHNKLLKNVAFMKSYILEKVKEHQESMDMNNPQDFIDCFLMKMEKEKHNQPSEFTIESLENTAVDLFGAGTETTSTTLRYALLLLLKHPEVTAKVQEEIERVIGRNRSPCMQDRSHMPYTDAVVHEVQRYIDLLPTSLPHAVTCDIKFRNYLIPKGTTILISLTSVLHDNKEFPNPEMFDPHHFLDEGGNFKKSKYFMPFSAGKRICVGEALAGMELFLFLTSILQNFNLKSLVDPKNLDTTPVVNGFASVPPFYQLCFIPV
In short: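 Enzyme-substrate mix preincubated with compound 10 min at room temperature; reaction started with NADPH regeneration solution, 1 h 37C. Luminescent luciferin product read after 20 min detection reagent.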

[11] = target: Cytochrome P450 1A2 (Homo sapiens) (UniProt P05177); experiment: Cytochrome P450 Family 1 Subfamily A Member 2 (CYP1A2) small molecule antagonists: luciferase reporter qHTS assay (AID 1671199); further: nearly all actives have a fitted effect of over 50% in size; further: potency means the concentration at half of the fitted maximal effect
Cytochrome P450 1A2 (Homo sapiens), sequence (P05177 whole entry, looked up): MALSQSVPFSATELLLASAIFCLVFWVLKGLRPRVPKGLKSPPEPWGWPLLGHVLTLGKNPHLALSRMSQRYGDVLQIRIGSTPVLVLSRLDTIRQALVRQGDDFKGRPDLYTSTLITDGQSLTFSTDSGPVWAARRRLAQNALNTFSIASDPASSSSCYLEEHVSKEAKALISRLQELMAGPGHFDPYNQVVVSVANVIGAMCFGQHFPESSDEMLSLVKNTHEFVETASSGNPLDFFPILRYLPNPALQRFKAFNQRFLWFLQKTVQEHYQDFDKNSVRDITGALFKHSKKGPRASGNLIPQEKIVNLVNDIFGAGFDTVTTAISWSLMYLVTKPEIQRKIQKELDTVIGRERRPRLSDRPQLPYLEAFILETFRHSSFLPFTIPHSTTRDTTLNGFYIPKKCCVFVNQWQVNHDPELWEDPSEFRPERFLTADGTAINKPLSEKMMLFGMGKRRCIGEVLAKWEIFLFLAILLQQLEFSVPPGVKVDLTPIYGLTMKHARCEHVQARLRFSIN
In short: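 Signal from luciferin formed by CYP1A2 from a proluciferin substrate is read as luminescence, expressed in relative luminescence units. Compounds sit with enzyme 10 min, NADPH-driven reaction runs 1 h, all at room temperature.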

[12] = target: Cytochrome P450 3A4 (Homo sapiens) (UniProt P08684); experiment: Cytochrome P450 Family 3 Subfamily A Member 4 (CYP3A4) small molecule antagonists: luciferase reporter qHTS assay (AID 1671201); further: series mostly up to about 120 µM; nearly all actives have a fitted effect of over 50% in size
Cytochrome P450 3A4 (Homo sapiens), sequence (P08684 whole entry, looked up): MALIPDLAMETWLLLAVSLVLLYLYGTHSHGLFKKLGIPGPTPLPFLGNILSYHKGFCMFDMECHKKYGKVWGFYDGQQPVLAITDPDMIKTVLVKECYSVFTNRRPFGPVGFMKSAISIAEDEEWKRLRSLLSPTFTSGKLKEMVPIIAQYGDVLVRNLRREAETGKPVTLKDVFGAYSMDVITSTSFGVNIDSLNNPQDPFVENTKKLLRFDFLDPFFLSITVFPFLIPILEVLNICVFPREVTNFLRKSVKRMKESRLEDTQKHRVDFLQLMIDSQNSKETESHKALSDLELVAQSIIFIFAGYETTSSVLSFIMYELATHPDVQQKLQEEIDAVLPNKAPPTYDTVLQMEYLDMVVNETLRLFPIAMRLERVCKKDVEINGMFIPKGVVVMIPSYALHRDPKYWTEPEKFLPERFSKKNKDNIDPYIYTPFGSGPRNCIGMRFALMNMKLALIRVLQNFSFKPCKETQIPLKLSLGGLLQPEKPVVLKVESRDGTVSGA
In short: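 Recombinant human CYP3A4 converts a proluciferin substrate to luciferin over 1 h at room temperature after NADPH regeneration solution is added (compound preincubated 10 min); detection reagent stops reaction, luminescence read 20 min later as relative units.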

[13] = target: Cytochrome P450 2D6 (Homo sapiens) (UniProt P10635); experiment: Cytochrome P450 Family 2 Subfamily D Member 6 (CYP2D6) small molecule antagonists: luciferase reporter qHTS assay (AID 1671196); further: nearly all actives have a fitted effect of over 50% in size; further: potency means the concentration at half of the fitted maximal effect
Cytochrome P450 2D6 (Homo sapiens), sequence (P10635 whole entry, looked up): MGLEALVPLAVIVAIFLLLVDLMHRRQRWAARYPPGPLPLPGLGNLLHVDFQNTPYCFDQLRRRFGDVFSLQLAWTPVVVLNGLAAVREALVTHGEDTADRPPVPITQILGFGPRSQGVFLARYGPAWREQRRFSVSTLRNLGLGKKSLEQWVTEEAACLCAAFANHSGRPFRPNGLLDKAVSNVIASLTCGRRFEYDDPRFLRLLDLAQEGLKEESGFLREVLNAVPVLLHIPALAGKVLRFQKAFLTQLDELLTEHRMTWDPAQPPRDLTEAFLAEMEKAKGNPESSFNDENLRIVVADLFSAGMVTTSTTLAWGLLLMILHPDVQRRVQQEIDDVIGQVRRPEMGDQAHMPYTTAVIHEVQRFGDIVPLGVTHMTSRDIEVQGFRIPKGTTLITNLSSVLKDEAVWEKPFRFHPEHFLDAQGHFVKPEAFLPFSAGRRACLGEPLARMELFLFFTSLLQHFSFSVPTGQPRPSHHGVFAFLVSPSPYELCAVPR
In short: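 Inhibition of CYP2D6 was gauged by loss of luminescence, since light produced tracks the luciferin generated from a proluciferin substrate. A 10 min room-temperature preincubation preceded 1 h NADPH-supported turnover.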

[14] = target: Voltage-gated inwardly rectifying potassium channel KCNH2 (Homo sapiens) (UniProt Q12809); experiment: Human Ether-a-go-go-Related Gene (hERG) channel small molecule antagonists: fluorescence cell-based qHTS assay (AID 1671200)
Voltage-gated inwardly rectifying potassium channel KCNH2 (Homo sapiens), sequence (Q12809 whole entry, looked up): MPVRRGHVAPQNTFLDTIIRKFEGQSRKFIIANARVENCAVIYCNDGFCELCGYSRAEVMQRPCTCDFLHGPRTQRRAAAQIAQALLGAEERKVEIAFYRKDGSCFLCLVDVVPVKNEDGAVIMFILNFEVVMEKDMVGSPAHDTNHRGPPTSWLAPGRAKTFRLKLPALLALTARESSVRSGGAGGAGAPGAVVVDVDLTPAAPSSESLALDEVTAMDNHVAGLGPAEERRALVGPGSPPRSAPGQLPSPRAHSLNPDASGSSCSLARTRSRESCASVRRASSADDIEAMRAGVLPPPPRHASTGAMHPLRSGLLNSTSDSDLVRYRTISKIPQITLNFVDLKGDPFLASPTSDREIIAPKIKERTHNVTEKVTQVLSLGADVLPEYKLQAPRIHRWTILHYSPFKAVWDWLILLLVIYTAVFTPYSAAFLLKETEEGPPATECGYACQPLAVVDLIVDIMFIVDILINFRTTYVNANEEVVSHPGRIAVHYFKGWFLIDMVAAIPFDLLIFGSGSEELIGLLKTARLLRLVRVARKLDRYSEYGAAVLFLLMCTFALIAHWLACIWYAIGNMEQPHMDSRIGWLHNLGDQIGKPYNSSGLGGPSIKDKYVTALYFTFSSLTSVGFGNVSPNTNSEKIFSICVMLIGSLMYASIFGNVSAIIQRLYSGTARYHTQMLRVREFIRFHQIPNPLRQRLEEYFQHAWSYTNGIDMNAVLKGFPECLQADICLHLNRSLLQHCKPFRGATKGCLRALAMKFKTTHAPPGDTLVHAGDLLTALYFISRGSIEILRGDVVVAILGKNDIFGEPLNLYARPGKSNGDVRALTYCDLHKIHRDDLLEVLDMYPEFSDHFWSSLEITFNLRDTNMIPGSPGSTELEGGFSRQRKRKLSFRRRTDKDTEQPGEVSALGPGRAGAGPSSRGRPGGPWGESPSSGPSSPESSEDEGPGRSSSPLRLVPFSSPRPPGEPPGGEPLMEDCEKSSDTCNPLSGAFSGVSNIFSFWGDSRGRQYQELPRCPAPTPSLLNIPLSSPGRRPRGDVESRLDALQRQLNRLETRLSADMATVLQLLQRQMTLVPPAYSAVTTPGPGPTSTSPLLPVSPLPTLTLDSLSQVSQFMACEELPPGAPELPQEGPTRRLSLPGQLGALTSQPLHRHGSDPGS
In short: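 Thallium flux as potassium surrogate: FluxOR II dye loaded 1 h at room temperature into hERG-expressing U2OS cells, then stimulus buffer added after 10 min. Kinetic 480 nm excitation/540 nm emission read, 2 min.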

[15] = Caspase-3/7 induction in HepG2 cells by small molecules, qHTS cell viability counter screen (AID 1346981); further: nearly all actives have a fitted effect of over 30% in size; further: potency means the concentration at half of the fitted maximal effect
In short: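 Counter screen for cytotoxicity: HepG2 exposed 16 hr to compounds, then CellTiter-Fluor viability signal (fluorescence, 1 hr reagent incubation).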

Structure (SMILES)	outcome [1]	Potency [2]	Potency [3]	Potency [4]	outcome [5]	Potency [6]	max activation [7]	Potency [8]	Potency [9]	Potency [10]	Potency [11]	Potency [12]	Potency [13]	outcome [14]	Potency [15]
Cc1ccccc1C(OCCN(C)C)c1ccccc1 (stereo not drawn)	inactive	inactive	inactive	inactive	inactive	inactive and 9.69 µM (active)	-0.826% (inactive)	inactive	inactive	inactive	inactive and 31.7 µM (active)	inactive			
C1N2CN3CN1CN(C2)C3	inactive	inactive	inactive	inactive	inactive	inactive			inactive	inactive	inactive and 15.5 µM (active)	inactive	inactive	inactive	
O=C(O)c1[nH]n(-c2ccc(S(=O)(=O)O)cc2)c(=O)c1N=Nc1ccc(S(=O)(=O)O)cc1	inactive	39.8 µM (active) and 45.4 µM (active)	inactive	29.8 µM (active) and 48.7 µM (active) and 45.4 µM (active)	inactive	inactive			inactive and 79.9 µM (active) and 29.6 µM (active)	inactive and 18.7 µM (active)	inactive	inactive	inactive	inactive	29.8 µM (active) and 27.4 µM (active) and 50.9 µM (active)
Cc1cc(=O)[nH]c(=S)[nH]1	inactive	inactive	inactive	inactive	inactive	inactive	-8.17% (inactive)	inactive	inactive	inactive	inactive	inactive	inactive	inactive	
O=C(O)CCC(=O)O	inactive	inactive	inactive	inactive	inactive	inactive	-3.42% (inactive)	inactive	inactive	inactive	inactive	inactive	inactive	inactive	inactive
O=C(O)CCCCCCCC(=O)O	inactive	inactive	inactive	inactive	inactive	inactive			inactive		inactive	inactive	inactive	inactive	inactive
O=C(c1ccccc1)C(O)c1ccccc1 (stereo not drawn)	inactive	inactive	inactive	inactive	inactive	inactive	-4.09% (inactive)	inactive	17.7 µM (active) and 31.7 µM (active) and 8.71 µM (active)	inactive	31.4 µM (active) and 12.9 µM (active)	inactive	39.6 µM (active) and inactive	inactive	inactive
O=c1cc[nH]c(=S)[nH]1	inactive	inactive	30.8 µM (active) and inactive	inactive	inactive	61.5 µM (active) and inactive	-8.7% (inactive)	inactive	28.5 µM (active) and inactive	40.2 µM (active) and inactive	71.5 µM (active) and 36.7 µM (active) and 24.5 µM (active)	inactive	inactive	inactive	
CCCCC(CC)COC(=O)/C=C/c1ccc(OC)cc1 (stereo not drawn)	inactive	inactive	inactive	inactive	inactive	inactive		inactive	39.8 µM (active) and 25.2 µM (active) and 24.5 µM (active)	19.9 µM (active) and 12.6 µM (active) and 11 µM (active)	19.9 µM (active) and 12.6 µM (active) and 13.8 µM (active)	inactive	inactive	inactive	
O=C1CN(/N=C/c2ccc([N+](=O)[O-])o2)C(=O)N1	inactive	27.2 µM (active) and 68.6 µM (active) and 26.6 µM (active)	inactive	60.9 µM (active) and 68.6 µM (active) and 33.5 µM (active)	inactive	inactive	-5.45% (inactive)	inactive	79.4 µM (active) and inactive	inactive	inactive	inactive	inactive	inactive	
NC(=O)c1ccccc1O	inactive	inactive	inactive	inactive	inactive	inactive	-6.5% (inactive)	inactive	inactive	inactive	inactive	inactive	inactive	inactive	
CCCCOC(=O)CC(CC(=O)OCCCC)(OC(C)=O)C(=O)OCCCC	inactive	inactive	inactive	inactive	inactive	6.68 µM (active) and 12.3 µM (active) and 13.7 µM (active)	0.822% (inactive)	25.1 µM (active)	2.19 µM (active) and 4.04 µM (active) and 3.56 µM (active)	2.75 µM (active) and 2.86 µM (active) and 2.52 µM (active)			inactive		inactive
CC(=O)OCC(COC(C)=O)OC(C)=O	inactive	inactive	inactive	inactive	inactive	inactive and 4.33 µM (active)	3.67% (inactive)	inactive	inactive	inactive	62.5 µM (active) and inactive	inactive	inactive	inactive	
CCCC(CCC)C(=O)O	inactive	inactive	inactive	inactive	inactive	inactive	6.66% (inactive)	inactive	inactive	79.6 µM (active) and inactive	5.62 µM (active) and inactive	inactive	inactive	inactive	
